Results filed as inconclusive are left out. The source made the active and inactive calls. The call rests on the fitted dose curve; in most records, active means well fitted inhibition curve with a large enough effect; inconclusive means small, poorly fitted or top-dose-only effect; inactive means no such curve, though single readings can be large or run the other way. Square brackets hold non-standard residues; d marks the D form. Peptide text beside a SMILES is read from it. * marks the point of attachment. Cbz = O=C(OCc1ccccc1)*; Nva = CCC[CH](N)C(=O)O
Test system: zebrafish Abcb4 (ABCB1 homolog)
Assay: qHTS for characterization and localization of zebrafish homologs of the human ABCB1 multidrug transporter: ABCB4 transfected cells
Settings: CellTiter-Glo viability luminescence, 72 h; series mostly up to 46.1 µM; activity change, negative = inhibition: at the top concentration
Excerpt: The zebrafish has emerged as a potential model to study the blood-brain barrier (BBB) given its similarities with mammalian systems. However, little information has been available with regard to homologous ATP-binding cassette transporters expressed at the zebrafish BBB. Two transporters that are highly expressed at the human BBB are P-glycoprotein (P-gp, encoded by the ABCB1 gene) and ABCG2 (encoded by the ABCG2 gene). In this study, we focus on characterization of P-gp homologs in the zebrafish, which has two genes that are homologous to human ABCB1 - abcb4 and abcb5. We generated stably-transfected cell lines to determine their substrate specificities. […] Zebrafish abcb4 also colocalized with claudin 5 expression in brain endothelial cells.
A high-throughput screen was performed as previously described on empty vector transfected cells, P-gp-overexpressing MDR-19 cells and cells transfected with full-length zebrafish abcb4 (ZF Abcb4) or abcb5 (ZF Abcb5). Briefly, cells were plated into 1536-well plates at a density of 500 cells/well in 5 uL media. P-gp substrate compounds (approximately 90) selected from our previous study were then added at varying concentrations using a 1536-head pin tool (Kalypsis, San Diego, CA) and plates were incubated at 37C in 5% CO2 for 72 h. CellTiter-Glo reagent (Promega) was dispensed into the wells, incubated for 5 min and luminescence was read on a ViewLux instrument (Perkin-Elmer).
Cytotoxic compounds were defined as those that yielded a curve class of -1.1, -1.2, -2.1, -2.2, -2.3, or -2.4, a maximum response of >50% and an AC50 of < 10 uM. All compounds from screening analysis were tested in Vector (empty vector control), MDR-19 (P-gp overexpressing), zebrafish abcb4 (ZF Abcb4) and abcb5 (ZF Abcb5) expression cell lines.
1. Tobie D Lee, Olivia W Lee, Kyle R Brimacombe, Lu Chen, Rajarshi Guha, Sabrina Lusvarghi, Bethilehem G Tebase, Carleen Klumpp-Thomas, Robert W Robey, Suresh V Ambudkar, Min Shen, Michael M Gottesman, Matthew D Hall. A High-Throughput Screen of a Library of Therapeutics Identifies Cytotoxic Substrates of P-glycoprotein. Mol Pharmacol. 2019, Nov;96(5):629-640.

| Compound | Potency | activity change, negative = inhibition |
| --- | --- | --- |
| C=CCn1c(=O)c2cnc(Nc3ccc(N4CCN(C)CC4)cc3)nc2n1-c1cccc(C(C)(C)O)n1 | 4.18 µM (active) |  |
| COC(C(=O)N1Cc2[nH]nc(NC(=O)c3ccc(N4CCN(C)CC4)cc3)c2C1)c1ccccc1 (stereo unspecified) |  | -3.58% (inactive) |
| CN(C)C/C=C/C(=O)Nc1cccc(C(=O)Nc2ccc(Nc3nccc(-c4cccnc4)n3)cc2)c1 |  | -2.48% (inactive) |
| CC[n+]1c(-c2ccccc2)c2cc(N)ccc2c2ccc(N)cc21 |  | -14% (inactive) |
| N=C(N)c1ccc(OCCCCCOc2ccc(C(=N)N)cc2)cc1 |  | -22.7% (inactive) |
| CC(C)(C)c1cnc(CSc2cnc(NC(=O)C3CCNCC3)s2)o1 | 38.2 µM (active) |  |
| CCCC(C=O)NC(=O)C(CC(C)C)NC(=O)C(CC(C)C)NC(=O)OCc1ccccc1 (stereo not drawn) (Cbz-Leu-Leu-[Nva]-aldehyde; configuration not given here) | 3.72 µM (active) |  |
| COC[C@H](NC(=O)c1cnc(C)s1)C(=O)N[C@@H](COC)C(=O)N[C@@H](Cc1ccccc1)C(=O)[C@@]1(C)CO1 | 0.935 µM (active) |  |
| C[C@@H]1O[C@@H](O[C@H]2[C@H](O)[C@@H](O)[C@H](O[C@H]3[C@H](O[C@H]4CC[C@@]5(C)C(=CC[C@@H]6C5CC[C@]5(C)[C@@H]7[C@H](C[C@@H]65)O[C@]5(CC[C@@](C)(CO[C@@H]6O[C@H](CO)[C@@H](O)[C@H](O)[C@H]6O)O5)[C@H]7C)C4)O[C@H](CO)[C@@H](O)[C@@H]3O)O[C@@H]2CO)[C@H](O)[C@H](O)[C@H]1O (stereo partly specified) |  | -18.3% [at 15.2 µM] (inactive) |
| O=C(NC1CC1)c1cccc(-c2ccc3c(NC(=O)C4CC4)n[nH]c3c2)c1 |  | -11.5% (inactive) |
| CCN(CCCO)CCCOc1ccc2c(Nc3cc(CC(=O)Nc4cccc(F)c4)[nH]n3)ncnc2c1 |  | 1.58% (inactive) |
